# Reference: PubChem BioAssay AID449762 (Southern Research Specialized Biocontainment Screening …, 2010)
# The whole screen tested about 330,000 compounds, of which about 1,900 (0.58%) were called active. Roughly 4% stayed inconclusive and do not appear here. Rule as the data show it: inconclusive = inhibition above about 70% without an active follow-up result; inactive = below that. These entries were drawn from the full list. Entries with a potency or affinity are not part of this list.
# Assay: M. tuberculosis growth inhibition, HTS (AID 449762);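 also: bacterial growth assessed after seven days of incubation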
# Conditions: M. tuberculosis H37Rv growth inhibition, 7H9 media; at 25 µM; hits give high values
row,Structure (SMILES),inhibition
1,O=C(Nc1ccn(Cc2c(F)c(F)c(F)c(F)c2F)n1)c1ccc(COc2ccccc2Cl)cc1,-14% (inactive)
2,O=C(Nc1ccn(Cc2c(F)c(F)cc(F)c2F)n1)c1ccc(COc2ccccc2Cl)cc1,0.39% (inactive)
3,CCCOC(=O)C1NC(=O)N2C(C(=O)OCCC)C(C)(C)S[C@H]12 (stereo partly specified),-1.23% (inactive)
4,c1ccc(CSc2ccc(-c3ccccn3)nn2)nc1,7.58% (inactive)
5,c1ccc(-c2ccc(SCc3cccnc3)nn2)nc1,-8.38% (inactive)
6,CC(=O)c1ccc(NC(=O)C(C)Sc2nnc3ccccn23)cc1 (stereo unspecified),-6.02% (inactive)
7,C=CCn1c(O)c(N=Nc2ccccc2C)c2ccccc21,53.8% (inactive)
8,C=CCn1c(O)c(N=Nc2ccccc2)c2ccccc21,19.4% (inactive)
9,O=C(Nc1ccc(C(=O)N2CCCC2)cc1)Nc1ccc(Cl)cc1Cl,-2.35% (inactive)
10,CC(C)c1nc(NCCO)c2nnn(Cc3ccccc3)c2n1,-8.58% (inactive)
11,COc1ccc(-n2nc(C(=O)NCC(=O)Nc3cc(C)ccc3OC)c3ccccc3c2=O)c(OC)c1,12.5% (inactive)
12,c1ccc(Cn2c[n+](Cc3ccccc3)c3ccccc32)cc1,2.04% (inactive)
13,Cc1ccc(OCC(O)CN2CCN(c3ccc(C)cc3)CC2)cc1 (stereo unspecified),10.5% (inactive)
14,CO/N=C/CC(=O)Nc1ccc(F)cc1F,-4.1% (inactive)
15,O=C(CCNC(=O)c1ccc([N+](=O)[O-])cc1)Nc1ccc(F)cc1F,17.9% (inactive)
16,O=C(COC(=O)c1ccc(F)cc1F)NCc1ccc2c(c1)OCO2,2.2% (inactive)
17,C=CCOc1ccc(C2=NOC(C(=O)Nc3ccc4c(c3)OCCO4)C2)cc1OC (stereo unspecified),4.17% (inactive)
18,O=C(Nc1ccc2c(c1)OCCO2)C1CC(c2ccc(F)cc2)=NO1 (stereo unspecified),-3.61% (inactive)
19,COc1ccccc1-c1nnc2sc(C3CCCCC3)nn12,-3.09% (inactive)
20,COc1cccc(-c2nnc3sc(C4CCCCC4)nn23)c1,66.4% (inactive)
21,CC(CN1CCCC1)OC(=O)c1ccc(Cl)cc1Cl (stereo unspecified),4.38% (inactive)
22,CC(=O)c1ccc(N2CCN(C(=S)NCCCN(C)C)CC2)cc1,3.66% (inactive)
23,CCCCNC(=S)N1CCN(c2ccc(C(C)=O)cc2)CC1,7.05% (inactive)

row,Structure (SMILES),inhibition
1,COc1ccc(-c2sc(Nc3ccccc3)n[n+]2-c2ccc(F)cc2)c(C)c1C,1.59% (inactive)
2,CC(C)c1ccccc1NC(=O)CC1(CC(=O)O)CCCC1,-1.9% (inactive)
3,Cc1ccc(N2C(=O)[C@@H]3Cc4ccccc4CN3C2=O)cc1,1.44% (inactive)
4,O=[N+]([O-])c1c(C(Cl)Cl)nn(-c2ccccc2)c1N1CCCC1,-9.83% (inactive)
5,O=[N+]([O-])c1c(C(Cl)Cl)nn(-c2ccccc2)c1N1CCOCC1,5.81% (inactive)
6,Cc1cc(C)n(-c2ccc(C(=O)NCc3cccs3)cc2)n1,-8.74% (inactive)
7,COc1ccc(-c2cc(N)n(S(=O)(=O)c3ccc(C)cc3)n2)c(OC)c1,-6.16% (inactive)
8,Cc1ccc(-n2c(C)cc(/C=C3\SC(=O)NC3=O)c2C)cc1,7.2% (inactive)
9,Cc1cc(/C=C2\SC(=O)N(C)C2=O)c(C)n1-c1ccc(S(N)(=O)=O)cc1,-2.91% (inactive)
10,Nc1ccc(-c2cc(-c3ccc(N)cc3)nc(-c3ccccc3)n2)cc1,-2.43% (inactive)
11,COc1ccccc1N1CCN(C(c2cccs2)C(C)NC(=O)C(=O)N2CCCCC2)CC1 (stereo unspecified),3.15% (inactive)
12,Cc1cc(C(=O)Nc2c(C)nn(Cc3ccccc3Cl)c2C)no1,-4.86% (inactive)
13,Cc1ccc(S(=O)(=O)Oc2cccc(/C=N/Nc3ccc(C(=O)O)cc3)c2)cc1,20.9% (inactive)
14,O=C(Cc1cccs1)N1CCCC(c2nc3c(nnn3Cc3ccc(F)cc3)c(=O)[nH]2)C1 (stereo unspecified),-5.77% (inactive)
15,CC(C)(C)c1ccc(Cn2nnc3c(=O)[nH]c(C4CCCN(C(=O)c5cccs5)C4)nc32)cc1 (stereo unspecified),11.9% (inactive)
16,COc1c(/C=N/NC(N)=S)c(C)nn1-c1ccccc1,65.5% (inactive)
17,CCC1CN(C(=O)N2CCC(C(=O)NCCc3ccccc3OC)CC2)c2ccccc2O1 (stereo unspecified),2.39% (inactive)
18,CCCc1cc2c(cc1NC(=O)c1ccccc1F)OCO2,42% (inactive)
19,CCCc1cc2c(cc1NC(=O)c1ccco1)OCO2,0.1% (inactive)
20,CCCCNC(=S)N(C)/N=C/c1ccc(OCC(=O)Nc2ccc(OC)cc2)c(OC)c1,5.57% (inactive)
21,O=C(NNC(=O)c1cccc(-n2cnnn2)c1)c1ccccc1,4.62% (inactive)
22,COc1ccc(CCN2CCCC(CN(C)Cc3cc(OC)c(OC)c(OC)c3)C2)cc1 (stereo unspecified),2.86% (inactive)
23,CCCCCCCCNC(=O)/C(C#N)=C/c1ccccc1[N+](=O)[O-],9.84% (inactive)
